Results on 6 compounds are retold here after PubChem BioAssay (EPA / NIEHS).

Read-out in assay [1]: Matrix Metallopeptidase 9 (MMP9), MMP9 (gene 4318)
Description: BSK_KF3CT_MMP9: BioMAP Diversity Plus: KF3CT Assay for Matrix Metallopeptidase 9 (MMP9) Biomarker Activity (AID 2283074).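 As to AC50: MMP9 protein level quantified by ELISA in the co-culture.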 Conditions: primary human keratinocytes with fibroblasts; actives raise or lower the signal. The method in brief: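 ELISA read-out of MMP-9 at 24 h post-dosing in a co-culture of human skin keratinocytes and foreskin fibroblasts. Gain or loss of signal was fitted in both directions against DMSO.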

Read-out in assay [2]: urokinase plasminogen activator (uPA), PLAU (gene 5328)
Briefly: BSK_KF3CT_uPA: BioMAP Diversity Plus: KF3CT Assay for urokinase plasminogen activator (uPA) Biomarker Activity (AID 2283075). Conditions: primary human keratinocytes with fibroblasts; actives raise or lower the signal. The method, boiled down: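 Skin co-culture (keratinocytes + foreskin fibroblasts), human primary; 24 h post-dose; uPA by ELISA; gain/loss fit vs DMSO baseline.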

Read-out in assay [3]: CD40, CD40 (gene 958)
Description: BSK_LPS_CD40: BioMAP Diversity Plus: LPS Assay for CD40 Biomarker Activity (AID 2283076). Conditions: primary human HUVEC with PBMC; actives raise or lower the signal. The method in brief:
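HUVEC plus PBMC co-culture stimulated with LPS; CD40 quantified by ELISA 24 h after compound dosing. Fitting was bidirectional relative to DMSO. SRB staining of parallel cultures flagged overt cytotoxicity.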

Read-out in assay [4]: E-selectin (Homo sapiens) (UniProt P16581)
Description: BSK_LPS_Eselectin: BioMAP Diversity Plus: LPS Assay for Eselectin Biomarker Activity (AID 2283077). Conditions: primary human HUVEC with PBMC; actives raise or lower the signal. The method, boiled down: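 Human umbilical vein endothelial cells co-cultured with PBMC under LPS stimulation; cell-surface E-selectin measured by ELISA 24 h after dosing. Change in either direction versus DMSO, with SRB total-protein staining in parallel cultures for cytotoxicity.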

Read-out in assay [5]: Interleukin-8 (IL8), CXCL8 (gene 3576)
Briefly: BSK_LPS_IL8: BioMAP Diversity Plus: LPS Assay for Interleukin-8 (IL8) Biomarker Activity (AID 2283078). Conditions: primary human HUVEC with PBMC; actives raise or lower the signal. The method in brief: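 Human umbilical vein endothelial cells co-cultured with PBMC, LPS-stimulated, exposed to compound for 24 h. IL-8 quantified by ELISA; fitted in both directions against DMSO, with SRB total-protein staining of parallel cultures for cytotoxicity.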

A short description of assay [6]: BSK_LPS_SRB: Viability Assessment in the BioMAP Diversity Plus: LPS Assay (AID 2283079).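 Also: total protein by sulforhodamine B absorbance as a cytotoxicity measure; measured one day after compound addition.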 Conditions: primary human HUVEC with PBMC. The method, boiled down: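 Co-culture of human umbilical vein endothelial cells and PBMC, read 24 h after dosing. Total protein by 0.1% SRB staining after 10% TCA fixation, absorbance at 560 nm; bidirectional fit against DMSO.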
Read-out in assay [7]: Interleukin-1 alpha (IL1a), IL1A (gene 3552)
Briefly: BSK_LPS_IL1a: BioMAP Diversity Plus: LPS Assay for Interleukin-1 alpha (IL1a) Biomarker Activity (AID 2283080). Conditions: primary human HUVEC with PBMC; actives raise or lower the signal. The method in brief: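 Human umbilical vein endothelial cells co-cultured with PBMC and stimulated with LPS; IL-1a measured by ELISA 24 h after dosing. Bidirectional fitting against DMSO; cytotoxicity checked by SRB staining in parallel cultures.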

Read-out in assay [8]: Monocyte Chemoattractant Protein-1 (MCP1), CCL2 (gene 6347)
Briefly: BSK_LPS_MCP1: BioMAP Diversity Plus: LPS Assay for Monocyte Chemoattractant Protein-1 (MCP1) Biomarker Activity (AID 2283081). Conditions: primary human HUVEC with PBMC; actives raise or lower the signal. The method, boiled down:
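Human umbilical vein endothelial cells co-cultured with PBMC, LPS-stimulated; secreted MCP-1 measured by ELISA 24 h after compound addition. Bidirectional curve fitting against DMSO baseline; SRB total-protein staining in parallel cultures for cytotoxicity.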

The nature of assay [9]: BSK_LPS_PGE2: BioMAP Diversity Plus: LPS Assay for Prostaglandin E2 (PGE2) Biomarker Activity (AID 2283082).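 As to AC50: secreted prostaglandin E2 measured by ELISA in LPS-stimulated co-culture.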 Conditions: primary human HUVEC with PBMC; actives raise or lower the signal. The method, boiled down:
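PGE2 release measured by ELISA in an LPS-activated co-culture of human umbilical vein endothelial cells and peripheral blood mononuclear cells, read at 24 h post-dosing. DMSO served as baseline for bidirectional curve fitting.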

Read-out in assay [10]: Macrophage colony-stimulating factor (MCSF), CSF1 (gene 1435)
Description: BSK_LPS_MCSF: BioMAP Diversity Plus: LPS Assay for Macrophage colony-stimulating factor (MCSF) Biomarker Activity (AID 2283083). Conditions: primary human HUVEC with PBMC; actives raise or lower the signal. The method in brief: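 HUVEC–PBMC co-culture, M-CSF measured by ELISA 24 h after chemical dosing. Fitted in both directions relative to DMSO as negative control; overt cytotoxicity assessed by SRB total-protein staining in parallel cultures.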

Read-out in assay [11]: Tissue Factor, F3 (gene 2152)
Description: BSK_LPS_TissueFactor: BioMAP Diversity Plus: LPS Assay for Tissue Factor Biomarker Activity (AID 2283084). Conditions: primary human HUVEC with PBMC; actives raise or lower the signal. The method, boiled down: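 Human umbilical vein endothelial cells co-cultured with PBMC were dosed with compound. Cell-surface CD142 was measured by ELISA 24 h later. Activity was fitted bidirectionally against DMSO, with SRB total-protein staining in parallel cultures for cytotoxicity.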

Read-out in assay [12]: Tumor necrosis factor (Homo sapiens) (UniProt P01375)
Description: BSK_LPS_TNFa: BioMAP Diversity Plus: LPS Assay for Tumour Necrosis Factor alpha (TNFa) Biomarker Activity (AID 2283085).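 As to AC50: TNFa protein level quantified by ELISA in the co-culture.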 Conditions: primary human HUVEC with PBMC; actives raise or lower the signal. The method, boiled down: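 TNFa was quantified by ELISA in LPS-activated co-cultures of human endothelial cells and PBMC, 24 h post-dosing. Both increases and decreases versus DMSO were fitted.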

Read-out in assay [13]: CD38, CD38 (gene 952)
Description: BSK_SAg_CD38: BioMAP Diversity Plus: SAg Assay for CD38 Biomarker Activity (AID 2283087). Conditions: primary human HUVEC with PBMC; actives raise or lower the signal. The method in brief: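 CD38 quantified by ELISA (fluorescence) in a superantigen-activated endothelial cell–PBMC co-culture at 24 h post-dose. Activity fitted in both directions relative to DMSO; parallel SRB and Alamar Blue cytotoxicity read-outs.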

Read-out in assay [14]: CD40, CD40 (gene 958)
Briefly: BSK_SAg_CD40: BioMAP Diversity Plus: SAg Assay for CD40 Biomarker Activity (AID 2283088). Conditions: primary human HUVEC with PBMC; actives raise or lower the signal. The method in brief:
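HUVEC plus PBMC co-culture, superantigen-activated, with CD40 read by ELISA 24 h after dosing. Curves fitted in both directions against DMSO. Overt cytotoxicity checked by parallel SRB total-protein staining.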

Read-out in assay [15]: CD69, CD69 (gene 969)
Briefly: BSK_SAg_CD69: BioMAP Diversity Plus: SAg Assay for CD69 Biomarker Activity (AID 2283089).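 As to AC50: cell surface CD69 protein quantified by ELISA with fluorescence detection.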 Conditions: primary human HUVEC with PBMC; actives raise or lower the signal. The method in brief:
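Values derive from bidirectional fitting relative to DMSO vehicle. Cells: umbilical vein endothelium plus peripheral blood mononuclear cells, treated 24 h before fluorescent ELISA for CD69.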

Read-out in assay [16]: Monocyte Chemoattractant Protein-1 (MCP1), CCL2 (gene 6347)
Briefly: BSK_SAg_MCP1: BioMAP Diversity Plus: SAg Assay for Monocyte Chemoattractant Protein-1 (MCP1) Biomarker Activity (AID 2283090). Conditions: primary human HUVEC with PBMC; actives raise or lower the signal. The method in brief:
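Values derive from bidirectional fitting of ELISA-measured MCP1 against DMSO controls. Readings were taken 24 h after dosing human vascular endothelial cells co-cultured with peripheral blood mononuclear cells under superantigen stimulation.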

Read-out in assay [17]: E-selectin (Homo sapiens) (UniProt P16581)
Description: BSK_SAg_Eselectin: BioMAP Diversity Plus: SAg Assay for Eselectin Biomarker Activity (AID 2283091). Conditions: primary human HUVEC with PBMC; actives raise or lower the signal. The method in brief:
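Human umbilical vein endothelial cells co-cultured with peripheral blood mononuclear cells, SAg system. E-selectin is measured by ELISA 24 h after dosing and fitted bidirectionally against DMSO. Cytotoxicity is checked by SRB staining of parallel cultures.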

Read-out in assay [18]: Monokine induced gamma interferon (MIG), CXCL9 (gene 4283)
Briefly: BSK_SAg_MIG: BioMAP Diversity Plus: SAg Assay for Monokine induced gamma interferon (MIG) Biomarker Activity (AID 2283092). Conditions: primary human HUVEC with PBMC; actives raise or lower the signal. The method, boiled down: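 Values reflect bidirectional fitting of ELISA-measured MIG against DMSO vehicle, taken 24 h after dosing of a co-culture of human umbilical vein endothelial cells and peripheral blood mononuclear cells.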

Assay [19] can be described thus: BSK_SAg_PBMCCytotoxicity: PBMC Cytotoxicity Assessment in the BioMAP Diversity Plus: SAg Assay (AID 2283093).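 Also: fitted both ways against DMSO so a hit may be loss or gain of signal.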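 As to AC50: PBMC superantigen activated with SEB plus TSST-1 one hour after compound addition.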 Conditions: primary human HUVEC with PBMC. The method in brief: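 PBMC viability by Alamar Blue reduction, fluorescence read at 546/580 nm after 6 h dye exposure. Cells were dosed 1 h before SEB plus TSST-1 activation (20 ng/mL final each), then held 90 h; endothelial/PBMC human co-culture.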

Read-out in assay [20]: Vascular cell adhesion molecule 1 (VCAM1), VCAM1 (gene 7412)
Description: BSK_LPS_VCAM1: BioMAP Diversity Plus: LPS Assay for Vascular cell adhesion molecule 1 (VCAM1) Biomarker Activity (AID 2283086). Conditions: primary human HUVEC with PBMC; actives raise or lower the signal. The method, boiled down: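 VCAM-1 quantified by ELISA in an LPS-activated co-culture of human endothelial cells and peripheral blood mononuclear cells, read 24 h post-treatment. Fitted in both directions versus DMSO; parallel SRB staining flags overt cytotoxicity.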

Values joined by “and” are separate entries in the source; they are usually repeats but may differ in a detail not shown here. Equal entries are not always repeated. Some compounds were tested as several samples or in several runs, with calls that do not always agree. Active and inactive are the calls of the source. The calls were made as follows: active = hit-call score of the fitted dose curve at least 0.9, where 1 is the maximum; inactive = score below 0.9.

Sequence of E-selectin (Homo sapiens) (P16581 whole entry, looked up): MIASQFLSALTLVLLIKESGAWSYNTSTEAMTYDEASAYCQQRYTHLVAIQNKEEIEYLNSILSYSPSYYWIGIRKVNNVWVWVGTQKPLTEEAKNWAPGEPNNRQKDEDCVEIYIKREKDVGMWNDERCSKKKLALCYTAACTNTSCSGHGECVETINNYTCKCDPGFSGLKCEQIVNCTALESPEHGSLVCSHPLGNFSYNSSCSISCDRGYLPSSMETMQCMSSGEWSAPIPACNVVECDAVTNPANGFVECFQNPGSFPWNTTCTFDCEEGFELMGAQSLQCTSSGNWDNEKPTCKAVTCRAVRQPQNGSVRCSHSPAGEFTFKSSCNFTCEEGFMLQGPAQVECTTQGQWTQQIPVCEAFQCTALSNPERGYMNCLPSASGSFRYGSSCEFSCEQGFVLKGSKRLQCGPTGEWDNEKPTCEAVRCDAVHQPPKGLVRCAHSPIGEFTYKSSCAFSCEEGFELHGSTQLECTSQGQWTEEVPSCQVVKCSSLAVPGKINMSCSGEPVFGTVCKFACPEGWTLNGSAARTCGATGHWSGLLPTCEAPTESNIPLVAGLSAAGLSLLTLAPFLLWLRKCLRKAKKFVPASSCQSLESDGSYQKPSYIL
Sequence of Tumor necrosis factor (Homo sapiens) (P01375 whole entry, looked up): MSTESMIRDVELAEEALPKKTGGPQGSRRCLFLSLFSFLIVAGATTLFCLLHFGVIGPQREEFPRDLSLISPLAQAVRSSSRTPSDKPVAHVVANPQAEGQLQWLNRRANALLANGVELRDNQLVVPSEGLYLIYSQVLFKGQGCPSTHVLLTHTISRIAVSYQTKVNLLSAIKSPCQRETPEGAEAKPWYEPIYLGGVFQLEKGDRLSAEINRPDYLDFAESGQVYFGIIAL

Regarding `NC(=S)Nc1ccccc1`, the outcome in [1], in assay [2], in [3], in [4], in assay [5] and in assay [6] was inactive. The result in assay [7], in assay [8], in assay [9], in [10], in assay [11] and in [12] was inactive. Moreover, the outcome in assay [13], in [14], in [15], in assay [16], in assay [17] and in assay [18] was inactive. In addition, in assay [19], the result was inactive.

By AC50 is commonly meant the concentration giving half of the maximal activity seen. Regarding `Oc1c(I)cc(I)cc1I`, the AC50 in assay [1] is 5.35 µM (active); in [2], 31.2 µM (active); in [3], 14.2 µM (active); in [4], 27.6 µM (active); in assay [6], 20 µM (active); in [10] it was 31.1 µM (active). Also, the AC50 was 25.4 µM (active) in assay [13]; 25.3 µM (active) in assay [14]; 29.4 µM (active) in assay [15]; 32.3 µM (active) in assay [16]; 14.7 µM (active) in [17]; 34.2 µM (active) in assay [18]. Moreover, the outcome in assay [5], in assay [7], in assay [8], in assay [9], in [11] and in [12] was inactive. The result in [19] was inactive.

Consider `CCCCCCCCC(=O)NCc1ccc(O)c(OC)c1`, for which the outcome in assay [1], in assay [2], in assay [3], in assay [4], in [5] and in [6] was inactive. The result in assay [8], in assay [10], in assay [11], in assay [12], in assay [20] and in assay [13] was inactive. Moreover, the outcome in assay [14], in assay [15], in assay [16], in assay [17], in assay [18] and in assay [19] was inactive. Moreover, the half-maximal activity concentration (AC50) in assay [7] is 0.1 µM (active); in [9], 12.8 µM (active).

In the case of `ClC1=C(Cl)[C@]2(Cl)[C@H]3[C@H]([C@H]4C=C[C@H]3C4)[C@@]1(Cl)C2(Cl)Cl`, the result in assay [1], in [2], in [3], in assay [4], in assay [7] and in assay [8] was inactive. The outcome in [10], in assay [11], in assay [20], in assay [16], in [17] and in assay [18] was inactive. Also, the AC50 in assay [5] is 160 nM (active); in [6] it was 5.73 µM (active); in [9], 0.142 µM (active); in [12] it was 0.296 µM (active); in [13], 4.55 µM (active); in assay [14], 4.46 µM (active). The concentration at half-maximal activity (AC50) in assay [19] is 20 µM (active).

`O=C(O)CCC(F)(C(F)(F)F)C(F)(F)F`: the outcome in assay [1], in [2], in [3], in assay [4], in assay [5] and in assay [6] was inactive. For the same compound, the result in assay [7], in [8], in assay [9], in assay [10], in [11] and in assay [12] was inactive. The outcome in assay [13], in assay [14], in assay [15], in assay [16], in [17] and in [18] was inactive. Besides, the outcome in assay [19] was inactive.

Turning to `O=C(O)C(F)(F)C(F)(F)C(F)(F)C(F)(F)C(F)(F)C(F)(F)F`, the result in assay [1], in [2], in [3], in assay [4], in assay [5] and in assay [6] was inactive. The result in assay [8], in [9], in assay [10], in assay [11], in [12] and in assay [20] was inactive. Further, the result in [13], in [14], in assay [15], in assay [16], in assay [17] and in [18] was inactive. Further, the outcome in assay [19] was inactive. Moreover, in assay [5], the AC50 is 14.6 µM (active) and 30 µM (active).
